# Source: the supplement of paper PMC10849652
# About 7,900 targets were measured; listed, in parts, are those with a hit and a random draw of the rest. About 0.6% of all pairs of compound and target were hits. Unmarked numbers belong to inactive results.
# Compound: CC1=C2C(=CC=C1)N=C(N(C2=O)C3=CC=CC=C3C)CN4C=NC5=C(N=CN=C54)N
# Assay: log2 fold change, soluble protein after heating vs DMSO (PISA); higher = thermal stabilisation; K562 cells, 10 uM, 30 min; active = over 0.2 and 3.5 SD of the protein, either way, in both replicates (recomputed)
# Method in brief: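 K562 cells (2×10^6 cells/mL) were treated with 10 μM compound for 30 min, and aliquots were heated for 3 min over 48°C-58°C. Pooled aliquots were extracted in PBS with 0.5% NP-40 at 4°C, and the supernatant after 21,000xg for 90 min was measured by TMTpro 16plex LC-MS/MS with channel sums equalised. Reported thermal stability, relative to control samples and from duplicates, is a log2 fold change.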
# UniProt Q6NUM9, sequence (Q6NUM9 whole entry, looked up): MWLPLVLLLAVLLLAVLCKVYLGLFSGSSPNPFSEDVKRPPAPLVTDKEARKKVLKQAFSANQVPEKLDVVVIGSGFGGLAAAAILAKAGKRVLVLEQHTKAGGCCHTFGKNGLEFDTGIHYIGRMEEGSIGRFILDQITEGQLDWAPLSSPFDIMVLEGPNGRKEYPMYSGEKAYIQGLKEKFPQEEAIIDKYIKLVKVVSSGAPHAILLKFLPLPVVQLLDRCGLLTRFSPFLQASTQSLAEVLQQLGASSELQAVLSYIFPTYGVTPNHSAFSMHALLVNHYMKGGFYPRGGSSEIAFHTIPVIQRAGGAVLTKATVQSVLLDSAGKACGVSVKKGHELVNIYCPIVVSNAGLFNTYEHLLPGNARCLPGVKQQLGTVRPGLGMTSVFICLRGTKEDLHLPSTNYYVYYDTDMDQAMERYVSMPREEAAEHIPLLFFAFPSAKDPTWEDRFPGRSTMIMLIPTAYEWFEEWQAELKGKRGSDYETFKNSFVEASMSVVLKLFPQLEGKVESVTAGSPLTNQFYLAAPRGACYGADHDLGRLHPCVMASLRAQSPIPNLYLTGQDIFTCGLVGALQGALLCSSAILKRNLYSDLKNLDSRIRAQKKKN
# UniProt Q14498, sequence (Q14498 whole entry, looked up): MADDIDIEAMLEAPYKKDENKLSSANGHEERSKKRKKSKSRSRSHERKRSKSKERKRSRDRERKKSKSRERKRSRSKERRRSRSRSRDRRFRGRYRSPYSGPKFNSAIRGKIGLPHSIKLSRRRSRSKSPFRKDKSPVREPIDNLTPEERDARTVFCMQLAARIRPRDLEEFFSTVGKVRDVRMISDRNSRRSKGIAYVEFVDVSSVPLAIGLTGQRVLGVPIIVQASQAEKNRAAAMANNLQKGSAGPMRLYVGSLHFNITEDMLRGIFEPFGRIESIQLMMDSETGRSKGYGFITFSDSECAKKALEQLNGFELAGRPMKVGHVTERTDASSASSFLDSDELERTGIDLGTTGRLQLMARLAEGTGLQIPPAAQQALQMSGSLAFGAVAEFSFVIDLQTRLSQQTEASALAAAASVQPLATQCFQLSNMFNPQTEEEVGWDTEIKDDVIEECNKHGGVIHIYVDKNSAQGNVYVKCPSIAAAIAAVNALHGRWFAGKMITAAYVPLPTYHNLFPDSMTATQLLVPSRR
# UniProt Q8IZV5, sequence (Q8IZV5 whole entry, looked up): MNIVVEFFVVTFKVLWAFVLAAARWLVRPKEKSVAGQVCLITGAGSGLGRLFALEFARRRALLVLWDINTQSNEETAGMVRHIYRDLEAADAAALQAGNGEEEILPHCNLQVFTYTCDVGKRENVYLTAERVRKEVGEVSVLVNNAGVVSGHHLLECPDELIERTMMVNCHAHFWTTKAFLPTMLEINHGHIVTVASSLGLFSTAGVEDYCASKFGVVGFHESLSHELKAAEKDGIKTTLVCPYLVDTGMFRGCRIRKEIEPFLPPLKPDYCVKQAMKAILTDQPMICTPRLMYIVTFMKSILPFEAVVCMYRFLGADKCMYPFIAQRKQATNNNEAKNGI
# UniProt P51151, sequence (P51151 whole entry, looked up): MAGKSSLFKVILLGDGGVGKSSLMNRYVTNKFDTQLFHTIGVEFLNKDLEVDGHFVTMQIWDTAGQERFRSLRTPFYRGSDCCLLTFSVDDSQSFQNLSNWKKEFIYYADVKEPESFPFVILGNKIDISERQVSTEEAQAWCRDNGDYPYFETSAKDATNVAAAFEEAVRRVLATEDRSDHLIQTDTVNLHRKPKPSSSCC
# UniProt P43003, sequence (P43003 whole entry, looked up): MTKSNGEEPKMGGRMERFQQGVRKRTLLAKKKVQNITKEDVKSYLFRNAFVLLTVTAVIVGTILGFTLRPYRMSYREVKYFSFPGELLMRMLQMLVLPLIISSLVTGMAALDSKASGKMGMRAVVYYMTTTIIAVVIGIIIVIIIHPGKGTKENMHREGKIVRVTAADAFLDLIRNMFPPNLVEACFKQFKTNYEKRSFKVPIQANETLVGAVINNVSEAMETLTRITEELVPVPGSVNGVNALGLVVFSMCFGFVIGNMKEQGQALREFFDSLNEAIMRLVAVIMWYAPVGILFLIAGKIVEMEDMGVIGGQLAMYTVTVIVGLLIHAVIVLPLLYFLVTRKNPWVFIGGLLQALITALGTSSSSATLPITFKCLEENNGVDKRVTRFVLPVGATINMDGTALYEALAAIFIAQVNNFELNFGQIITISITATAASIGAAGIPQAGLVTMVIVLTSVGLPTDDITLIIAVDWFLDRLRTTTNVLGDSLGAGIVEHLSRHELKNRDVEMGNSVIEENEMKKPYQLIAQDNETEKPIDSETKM
# UniProt Q13796, sequence (Q13796 whole entry, looked up): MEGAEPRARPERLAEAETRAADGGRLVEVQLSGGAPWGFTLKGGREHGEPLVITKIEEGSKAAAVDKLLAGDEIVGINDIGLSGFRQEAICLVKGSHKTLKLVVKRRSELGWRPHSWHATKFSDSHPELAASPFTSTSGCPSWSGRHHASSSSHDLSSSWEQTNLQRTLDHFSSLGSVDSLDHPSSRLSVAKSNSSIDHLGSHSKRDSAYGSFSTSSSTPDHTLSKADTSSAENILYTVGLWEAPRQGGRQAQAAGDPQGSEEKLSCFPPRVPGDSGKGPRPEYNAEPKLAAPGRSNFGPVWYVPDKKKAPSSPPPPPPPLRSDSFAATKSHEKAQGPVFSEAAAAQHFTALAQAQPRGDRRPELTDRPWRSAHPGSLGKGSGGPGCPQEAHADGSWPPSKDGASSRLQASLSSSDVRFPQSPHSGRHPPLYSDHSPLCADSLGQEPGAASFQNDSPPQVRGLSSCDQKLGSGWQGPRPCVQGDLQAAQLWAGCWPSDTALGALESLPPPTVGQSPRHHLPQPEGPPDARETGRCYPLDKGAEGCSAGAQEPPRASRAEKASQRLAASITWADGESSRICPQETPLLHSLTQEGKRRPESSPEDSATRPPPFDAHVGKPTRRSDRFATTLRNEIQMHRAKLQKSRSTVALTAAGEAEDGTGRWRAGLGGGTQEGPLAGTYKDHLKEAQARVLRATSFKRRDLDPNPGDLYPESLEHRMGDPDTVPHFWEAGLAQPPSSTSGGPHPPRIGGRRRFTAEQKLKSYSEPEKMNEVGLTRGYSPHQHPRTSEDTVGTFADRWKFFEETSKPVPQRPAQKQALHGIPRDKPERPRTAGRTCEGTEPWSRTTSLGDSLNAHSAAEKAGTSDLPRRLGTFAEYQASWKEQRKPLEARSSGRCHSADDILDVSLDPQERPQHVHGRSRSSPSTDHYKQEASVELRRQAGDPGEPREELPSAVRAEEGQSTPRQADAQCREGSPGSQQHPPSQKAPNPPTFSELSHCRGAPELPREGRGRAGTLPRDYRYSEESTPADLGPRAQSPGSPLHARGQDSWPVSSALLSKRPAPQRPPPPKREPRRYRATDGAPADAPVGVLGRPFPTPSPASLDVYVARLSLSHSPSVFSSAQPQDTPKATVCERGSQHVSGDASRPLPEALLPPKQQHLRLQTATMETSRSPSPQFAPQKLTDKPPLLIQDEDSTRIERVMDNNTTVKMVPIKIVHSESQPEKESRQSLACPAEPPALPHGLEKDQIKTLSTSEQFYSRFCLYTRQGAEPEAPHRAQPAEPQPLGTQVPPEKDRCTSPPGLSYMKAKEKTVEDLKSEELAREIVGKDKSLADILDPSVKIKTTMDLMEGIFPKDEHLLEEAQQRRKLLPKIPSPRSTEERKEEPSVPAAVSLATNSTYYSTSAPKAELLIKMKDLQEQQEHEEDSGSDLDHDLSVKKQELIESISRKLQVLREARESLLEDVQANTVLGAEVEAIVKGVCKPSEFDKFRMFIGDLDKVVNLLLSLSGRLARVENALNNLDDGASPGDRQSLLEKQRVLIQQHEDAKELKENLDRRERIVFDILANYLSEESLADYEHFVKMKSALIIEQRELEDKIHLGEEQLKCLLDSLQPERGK
# UniProt Q8WXD2, sequence (Q8WXD2 whole entry, looked up): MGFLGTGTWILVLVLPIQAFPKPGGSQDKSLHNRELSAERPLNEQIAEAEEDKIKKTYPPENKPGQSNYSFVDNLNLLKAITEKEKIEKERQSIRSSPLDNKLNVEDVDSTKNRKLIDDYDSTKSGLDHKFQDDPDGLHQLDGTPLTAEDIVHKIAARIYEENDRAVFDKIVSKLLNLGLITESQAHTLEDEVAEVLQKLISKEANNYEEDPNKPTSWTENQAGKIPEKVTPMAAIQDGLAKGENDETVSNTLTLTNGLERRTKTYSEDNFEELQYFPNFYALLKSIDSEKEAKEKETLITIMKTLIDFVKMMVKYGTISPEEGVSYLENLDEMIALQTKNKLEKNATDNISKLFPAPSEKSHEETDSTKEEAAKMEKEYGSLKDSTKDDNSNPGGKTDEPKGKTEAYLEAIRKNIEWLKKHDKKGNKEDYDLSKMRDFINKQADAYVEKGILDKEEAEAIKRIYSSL
# UniProt Q8N0T1, sequence (Q8N0T1 whole entry, looked up): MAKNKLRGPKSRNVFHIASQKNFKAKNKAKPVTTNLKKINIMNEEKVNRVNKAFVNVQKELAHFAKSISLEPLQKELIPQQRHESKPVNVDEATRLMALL
# UniProt Q5VTB9, sequence (Q5VTB9 whole entry, looked up): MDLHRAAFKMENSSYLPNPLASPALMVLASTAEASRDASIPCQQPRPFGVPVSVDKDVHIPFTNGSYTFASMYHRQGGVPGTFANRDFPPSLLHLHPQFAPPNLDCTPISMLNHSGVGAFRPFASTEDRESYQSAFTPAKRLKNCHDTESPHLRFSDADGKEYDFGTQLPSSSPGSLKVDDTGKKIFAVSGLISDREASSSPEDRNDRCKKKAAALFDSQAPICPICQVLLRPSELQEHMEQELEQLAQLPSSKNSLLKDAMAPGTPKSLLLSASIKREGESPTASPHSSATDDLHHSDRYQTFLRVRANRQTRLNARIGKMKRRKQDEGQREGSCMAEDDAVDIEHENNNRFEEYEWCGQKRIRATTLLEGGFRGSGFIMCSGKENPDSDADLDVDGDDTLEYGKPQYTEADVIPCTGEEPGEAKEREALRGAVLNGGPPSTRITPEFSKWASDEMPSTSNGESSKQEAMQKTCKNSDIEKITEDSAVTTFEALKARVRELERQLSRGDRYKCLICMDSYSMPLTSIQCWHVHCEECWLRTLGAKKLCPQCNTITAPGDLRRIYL
row,Target,log2 fold change
1,RPS3 (UniProt P23396),-0.127
2,RNF167 (UniProt Q9H6Y7),0.002
3,SEC24A (UniProt O95486),0.014
4,RSRC1 (UniProt Q96IZ7),0.079
5,RB1CC1 (UniProt Q8TDY2),0.032
6,RBM39 (UniProt Q14498),-0.02
7,RCC1 isoform 2 (UniProt P18754),0.176
8,RPS6KA3 (UniProt P51812),0.036
9,RDH10 (UniProt Q8IZV5),0.098
10,RNF220 (UniProt Q5VTB9),0.14
11,RAP2C (UniProt Q9Y3L5),-0.012
12,RAD51 (UniProt Q06609),-0.037
13,RRP9 (UniProt O43818),0.02
14,SEH1L isoform 1 (UniProt Q96EE3),-0.003
15,RAPGEF4 (UniProt Q8WZA2),0.268
16,RIOK2 (UniProt Q9BVS4),-0.119
17,SHROOM2 (UniProt Q13796),0.103
18,RPS25 (UniProt P62851),-0.139
19,SCYL3 isoform 2 (UniProt Q8IZE3),0.055

row,Target,log2 fold change
1,SACM1L (UniProt Q9NTJ5),0.064
2,ROCK2 (UniProt O75116),0.085
3,RBIS (UniProt Q8N0T1),-0.02
4,RALY (UniProt Q9UKM9),-0.243
5,RNF2 (UniProt Q99496),0.153
6,REL (UniProt Q04864),0.046
7,RPS6KA1 isoform 2 (UniProt Q15418),0.051
8,SLC1A3 (UniProt P43003),-0.016
9,RPAIN isoform 8 (UniProt Q86UA6),0.046
10,RAB9A (UniProt P51151),0.065
11,RELA (UniProt Q04206),0.03
12,RPS5 (UniProt P46782),-0.214
13,RETSAT (UniProt Q6NUM9),0.119
14,SAMSN1 isoform 3 (UniProt Q9NSI8),0.025
15,SH3GL1 (UniProt Q99961),0.118
16,RGS10 (UniProt O43665),-0.035
17,SCG3 (UniProt Q8WXD2),0.09
18,SAAL1 (UniProt Q96ER3),0.046
